The source of these data is PubChem BioAssay (NCI).

Compounds without any hit were thinned out: in the full panel of roughly 83,000, 20% have a hit.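 In brief: 96-well plates, 48 h treatment, single concentration, percent growth endpoint.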 Unmarked numbers belong to inactive results. Activity calls are given as the source filed them. How the source made its calls: active means growth percent below 10; inactive means the rest.

This assay has as its system MDA-MB-231 breast. As to the kind of experiment: NCI-60 one-dose screen, 48 h (100 = growth as untreated, 0 = no growth, -100 = all killed). To be noted: 10 µM unless noted.
Regarding `N#C/C(=C\c1ccc(-c2ccc(Cl)c(Cl)c2)o1)c1nc(-c2ccco2)cs1`, the growth is 84.1%.

Regarding `CC(C)C1=C[C@@]23CC[C@@H]4[C@](C)(CCC[C@@]4(C)C(=O)N4CCCNCC4)[C@H]2C[C@@H]1[C@H]1C(=O)CCC(=O)[C@H]13`, the growth was 109%.

With `COc1ccc(CCNc2nc(SC)nc(-c3cccc([N+](=O)[O-])c3)c2C#N)cc1OC`, the growth is 83.1%.

For the molecule `Cc1cc(NS(=O)(=O)c2ccc(-c3cnc(C4CC4)o3)cc2)ccc1Cl`, the growth was 33.9%.

Regarding `COc1ccc(-c2cc(C(=O)N=Nc3c(O)[nH]c4ccc(Br)cc34)no2)cc1`, the growth is 92.8%.

Turning to `CCCOc1cc2ccccc2cc1C(=O)Nc1nc(NC)c2c(ccc3nccc32)[nH]1`, the growth is -71.3% (active).

In the case of `CCCCN(CCCC)CCCn1c(-c2ccccc2)ccc1-c1ccccc1`, the growth is 22.9%.

As for `Cc1nc2ccccc2n1C(=O)C[C@@H]1NC(=S)NC1=O`, the growth is 95.8%.

`N#CCCN=Nc1c(O)[nH]c2ccc([N+](=O)[O-])cc12`: the growth is 90%.

Regarding `Cc1cc(N2CCOCC2)nc(NCc2cc(Nc3ccnc4cc(Cl)ccc34)ccc2F)n1`, the growth is -78.3% (active).

For the molecule `Nc1n[nH]c2ccc([C@@H]3Nc4cc5c(cc4[C@H]4C6CCC(C6)[C@@H]34)C(=O)NC5)cc12` (some centres undefined), the growth is 37.9%.

Turning to `c1ccc(-c2c(-c3ccccc3)[n+](Cc3ccc4ccccc4c3)c(-c3ccc(-c4nc5ccccc5s4)cc3)n2Cc2ccc3ccccc3c2)cc1`, the growth is -84.3% (active).

Turning to `C=CC(=O)Nc1cccc(-c2nc(SC)nc(NCc3ccccc3)c2C#N)c1`, the growth is 62.4%.

Take `CCCOc1ccc2nc(NC(=O)OC)[nH]c2c1`: the growth is -1.41% (active).

With `COc1cccc(/C=C2\Oc3cc(OCCN4CCCC4)ccc3C2=O)c1`, the growth is 96.3%.

On to `COc1ccc(/C=C2\Oc3cc(OCCCCN4CCCC4)ccc3C2=O)cc1`, for which the growth was 91.3%.

On to `COc1cccc(-c2nn(C(C)(C)C)cc2-c2ccnc(NCCCNS(=O)(=O)c3cccc4ccccc34)c2)c1`, for which the growth is 106%.

With `COc1cccc(-c2nc3sccn3c2-c2ccnc(NCCCNS(=O)(=O)c3c(Cl)cccc3Cl)c2)c1`, the growth is 87.8%.

In the case of `O=C1c2cc3c(cc2-c2c1c1cc(F)c(F)cc1c(=O)n2CCCn1ccnc1)OCO3`, the growth is 13.9%.

With `O=C(/C=C/c1cccc(Cl)c1)c1ccc(O)c(CN2CCN(c3cc4c(cc3F)c(=O)c(C(=O)O)cn4C3CC3)CC2)c1`, the growth was 70.5%.

As for `CCCn1c(=O)[nH]c(N)c([C@H]2c3ccccc3Oc3[nH]c(=O)n(CCC)c(=O)c32)c1=O`, the growth was 81.8%.

On to `N#CCCN=Nc1c(O)[nH]c2ccc(F)cc12`, for which the growth was 102%.

On to `COc1ccc(-c2n[nH]nc2-c2csc3ccccc23)cc1OC`, for which the growth was 35.6%.

On to `COc1cc(/C=C/c2cc(O)c3cc(C(C)=O)c(=O)oc3c2)cc2c1O[C@]1(C)CC[C@@H](O)C(C)(C)[C@H]1C2`, for which the growth is 64.4%.

In the case of `O=C(N=Nc1c(O)[nH]c2ccc(Br)cc12)c1cc(-c2ccccc2)on1`, the growth is 100%.

With `CSc1nc(NCc2ccccc2)c(C#N)c(-c2cccc([N+](=O)[O-])c2)n1`, the growth was 82.7%.

With `O=S(=O)(Nc1ccc(Cl)c(F)c1)c1ccc(-c2cnc(C3CC3)o2)cc1`, the growth is 37.8%.

Consider `CC1(C)CC[C@]2(C(=O)Nc3ccccn3)CC[C@]3(C)C(=CC[C@@H]4[C@@]5(C)C/C(=C/c6cccnc6)C(=O)C(C)(C)[C@@H]5CC[C@]43C)[C@H]2C1`, for which the growth was 73.2%.

For the molecule `O=S(=O)(Nc1ccc(Br)c(Cl)c1)c1ccc(-c2cnc(C3CC3)o2)cc1`, the growth was 33.6%.

Regarding `C=C(C)[C@@H]1CC[C@]2(C(N)=O)CC[C@]3(C)[C@H](CC[C@@H]4[C@@]5(C)C/C(=C/c6ccco6)C(=O)C(C)(C)[C@@H]5CC[C@]43C)[C@@H]12`, the growth was 94.5%.

Consider `Cc1nc2c3c(-c4ccccc4)c(-c4ccccc4)oc3ncn2n1`, for which the growth was 83.3%.

For the molecule `COc1cccc(-c2nn(C(C)(C)C)cc2-c2ccnc(NCCCNS(=O)(=O)c3ccc(C)cc3)c2)c1`, the growth was 112%.

Consider `COc1ccc(-c2nc3ccc(-c4nc5ccc(N6CCN(c7ccc(F)cc7)CC6)cc5[nH]4)cc3[nH]2)cc1OC`, for which the growth was 107%.

With `O=C1NC(=S)NC(=O)C1CC(=O)n1c(-c2ccccc2)nc2ccccc21`, the growth was 88%.
